Article PMC12136788
Positions count from the first letter of the chain named. The full ranking holds about 24,000 sequences; the median of “enrichment r” is about 0.99, and the highest 2% start at about 3.7. For the sample, the highest values were picked, then their nearest neighbours and some sequences at random.

B1: chr16:94664806:94664807:+_ENSMUSG00000040785_ENSMUST00000117648|mus_hu|motif|central (ssRNA)
RNA: GGGAGUUCUACAGUCCGACGAUCAUGAUGACCCUCAAAAUAGGCAGCAGCAUUUUUAUCUGCUCUGUCAUUGGCGGCAAAAGACGGCACCACUGGUACUGAUCUUGGUAGCUGAUAUUCAGGAGAAAGGCUGGCCAAGGGUGUCAACAGAGGAUUGAGCAUCA
B2: chr7:7679991:7679992:-_ENSG00000106399_ENST00000396682|hu_hu|hu_hu_hu_mus_False|1_8 (ssRNA)
RNA: GGGAGUUCUACAGUCCGACGAUCUGGGAUGAAUCUUUUCCAGCUUCCCCACGAAGCACACGGGCCGGUCGAUAUACUGUGGUAACAUGCUGGCGUUGACGCGCGCUUUGGGGAGCUGCAUUAUGUCCACCAUGAUUAUGGUCCCAACAGAGGAUUGAGCAUCA
B3: chr13:100200574:100200575:-_ENSMUSG00000052727_ENSMUST00000064762|mus_hu|motif|central (ssRNA)
RNA: GGGAGUUCUACAGUCCGACGAUCAUAAUCUUCUUCAUCUGGGGACCUGGUUGUUUCCUCAGGCUUUUGAUAGGCAUAGCGGAAGUCACCAGGUGUCUUCCCUCCACUGUCCUUCUCCAGGCCAGGUGUGGACAAAUCUCUAUUCAACAGAGGAUUGAGCAUCA
B4: chr2:48026839:48026840:+_ENSG00000116062_ENST00000540021|hu_hu|hu_hu_hu_mus_False|58_68 (ssRNA)
RNA: GGGAGUUCUACAGUCCGACGAUCAUAGUGAGCCACUAGCGUCCUAAAUCUGGAACAGUGGCGGUCAUCUGAAAACUGACCUAUGAAAAACUUGCCCAGUGAAGUGUCCACAAAGCAAACACCAUACACACGAGUGUGACCAGACAACAGAGGAUUGAGCAUCA
B5: chrX:98862621:98862622:+_ENSMUSG00000034160_ENSMUST00000044475|mus_hu|mus_mus_mus_hu_False|48_68 (ssRNA)
RNA: GGGAGUUCUACAGUCCGACGAUCCUGCAUCUCCUUUAGAGUGUUUCCCAUAUUAGAGUAGGCAUCAGCAAAUGUAGGACUGAUUCGUAUGGCUUCUUUAUAAUGCAUCAGAGCUUCCUGCAGUUUUCCCUGCUGCUGCAGUACCAACAGAGGAUUGAGCAUCA
B6: chr4:109959997:109959998:-_ENSMUSG00000028546_ENSMUST00000106598|mus_mus|FALSE|FALSE (ssRNA)
RNA: GGGAGUUCUACAGUCCGACGAUCUAUAUAUAUAUAUUAAAGAUCCACAGACCACAGUGUGGAUGAUUGUAAAGUAAAUCUAUUAUUGGGAGGGGGUGGGGUGGGAAAGAAAGGGGGAAAAAAAAGAGAGGAAGAAAAGGCGCACAACAGAGGAUUGAGCAUCA
B7: chr4:109959997:109959998:-_ENSMUSG00000028546_ENSMUST00000106598|mus_mus|motif|central (ssRNA)
RNA: B6 RNA with U80G, A81G
B8: chr2:238002776:238002777:+_ENSG00000198612_ENST00000392008|hu_hu|FALSE|FALSE (ssRNA)
RNA: GGGAGUUCUACAGUCCGACGAUCGAUUGAAGUAUACGCUUGAGAGACCAGGGCAAAGGCGCGUCUCCUUGUUGCAUCUCUAAGUGCUUCCAUAAUUGGCUGGACCGUCUCAGACCACUGGUGAGCGUUGAUGGUUGUAUAGAUCAACAGAGGAUUGAGCAUCA
B9: chr1:205685097:205685098:-_ENSG00000069275_ENST00000367142|hu_hu|motif|central (ssRNA)
RNA: GGGAGUUCUACAGUCCGACGAUCUAUCAAGCCUGACUAUUGAGCACCUGUAUCCAGUUGAGUCACCACCACUGUCCUCCGGUUUGCAUGCAUGAUUUGAGGGGAAGACUAGAGUGUUUUAAAUCAUCAAUAAAAAGUGGAGAACAACAGAGGAUUGAGCAUCA
B10: chr1:46159212:46159213:+_ENSG00000159596_ENST00000372025|hu_mus|hu_hu_hu_mus_True|68_98 (ssRNA)
RNA: GGGAGUUCUACAGUCCGACGAUCUCUGAUCCCUCCCAAGAAAGAUAGGAAACCGGCUCCAUAAGCCAUCUGAGUAAAAGCUAGGACGGGGAUAUAAGACUUUGUUAUUACCAUGAGAAGUGGGGGAGCAGUAAAGGGGAUUAACAACAGAGGAUUGAGCAUCA
B11: chr12:86641468:86641469:-_ENSMUSG00000034290_ENSMUST00000040992|mus_hu|FALSE|FALSE (ssRNA)
RNA: GGGAGUUCUACAGUCCGACGAUCCAAGACCUCCCACAAUGUUGAUAAGAUUAUCAAACAUUUUGGUCUGGGGAAGAUGAAACAAAAUUAAUUUAGCUGUUUAUAGGAAGGUGGGAUGUGAGACUCAUCAAAGGUAGGAUGUGUCAACAGAGGAUUGAGCAUCA
B12: chr4:109959997:109959998:-_ENSMUSG00000028546_ENSMUST00000106598|mus_hu|FALSE|FALSE (ssRNA)
RNA: GGGAGUUCUACAGUCCGACGAUCUGUUAUAUAUAAUUAAAGAUCCACAAAACACAGUGUGGAUGAUUGUAAAGCAAAUCAAUUAUUUUUGGGGGGGUGGGCGGGGGAGAGAAAGAAAAAAAAGAAAAGGAGCAGUGAGCUGAACAACAGAGGAUUGAGCAUCA
B13: chr16:49913422:49913423:+_ENSMUSG00000055447_ENSMUST00000084838|mus_mus|motif|central (ssRNA)
RNA: GGGAGUUCUACAGUCCGACGAUCGCUCUCUACGAUUGUAUAAGUGGAGGGCAGACAAUAAAUAAAAAUUGAAUAGAGGCGGUGACAGCAGAAAUCGGGAUUUGGGAGAGAAAAGCGCAUUGUGGGACAAAACAGAUGCGUGGUCAACAGAGGAUUGAGCAUCA
B14: chr16:49913422:49913423:+_ENSMUSG00000055447_ENSMUST00000084838|mus_mus|FALSE|FALSE (ssRNA)
RNA: B13 RNA with G80U, G81A
B15: chr8:73998637:73998638:+_ENSMUSG00000074247_ENSMUST00000124745|mus_hu|FALSE|FALSE (ssRNA)
RNA: GGGAGUUCUACAGUCCGACGAUCCUUGAUACAGGUUACAGCAUAAAUAAAAACUCAAGGAAAAUAAAUACAUCGGCUCCUAUGAGGUUGGAAGUGGUGUGGACGCAGGGUGUGGAUGGGCCGGCAGGGAGGCGGGCGGGCGGGCAACAGAGGAUUGAGCAUCA
B16: chr1:46159212:46159213:+_ENSG00000159596_ENST00000372025|hu_mus|hu_hu_hu_mus_True|8_68 (ssRNA)
RNA: B10 RNA with A44C, G130A, U131C, A132G
B17: chr8:27092522:27092523:-_ENSMUSG00000037251_ENSMUST00000061850|mus_mus|FALSE|FALSE (ssRNA)
RNA: GGGAGUUCUACAGUCCGACGAUCAGCGGGGUGGGUUGUUGUUUGCUGUUGGUCGGUGUUUGUGAAGUGGUCGUGGGCGAAGAAGAAACAAGAAGAAAUGAGAUAUCUUGGCAGCAAAGAUCAUUGCUCCAAGGAACUCGACACCAACAGAGGAUUGAGCAUCA

target: T1, UNK ZnF1-3 (human, UniProt Q9C0B0 31-174); experiment: nsRBNS (natural sequence RNA bind-n-seq); RBNS binding buffer (assumed for nsRBNS): 25 mM Tris pH 7.5, 150 mM KCl, 3 mM MgCl2, 0.01% Triton X-100, 500 ug/ml BSA, 20 U/ml SUPERase-In, 4 C; UNK is unkempt and MSI1 is Musashi-1; names of the RNAs are library labels; protein concentration not given here; high values mean tight binding
T1 sequence: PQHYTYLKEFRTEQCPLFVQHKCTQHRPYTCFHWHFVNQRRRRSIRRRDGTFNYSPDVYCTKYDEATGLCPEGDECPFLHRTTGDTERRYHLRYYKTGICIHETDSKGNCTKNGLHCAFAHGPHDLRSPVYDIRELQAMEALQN

Binder | binding signal [enrichment R]
B1 | 1.61
B2 | 0.387
B3 | 0.378
B4 | 1.18
B5 | 1.06
B6 | 5.2
B7 | 5.4
B8 | 0.907
B9 | 2.19
B10 | 1.71
B11 | 1.55
B12 | 3.98
B13 | 3.75
B14 | 3.41
B15 | 3.01
B16 | 1.56
B17 | 1.76
